A selection: hits, their analogues and other compounds. The true share with any hit is near 9.3%.
FLuc modulator = firefly luciferase modulation, counter-screen for miR-21 project; P08659; purified FLuc, Km substrates, luminescence inhibition; Potency, µM (highest dose often 57.5 µM), without a hit: at the top dose activity change, negative = inhibition, actives largely listed as inhibitors; 360,000 compounds, 6.9% hits;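 further: plate controls were vehicle for no effect and reference inhibitor for full effect; nearly all actives have a fitted effect of over 55% in size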
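Biochemical qHTS of compounds, final roughly 60 µM downward over six points, against 10 nM purified firefly luciferase using Km concentrations of substrates (10 uM D-luciferin, 10 uM ATP) in Tris acetate pH 7.5 buffer; luminescence output.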
ELG1 genotox = genotoxicity induction in ELG1-luciferase HEK293T cells; HEK293T ELG1-luciferase reporter, luminescence, 16 h; 330,000 compounds, 1.3% hits; Potency, µM (series often up to 46 µM), inactives show top-dose activity change, positive = activation, most hits filed as activators; further: % of control where 0% means no effect; nearly all actives have a fitted effect of over 60% in size
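After overnight (16 hr) compound treatment at 37 °C, ELG1-luciferase HEK293T cells were lysed with ONE-Glo; luminescence quantified 30 min later at room temperature.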
ELG1 repair inh = ELG1-dependent DNA repair inhibition; HEK293T ELG1-luciferase reporter, luminescence, 16 h; DNA damage induced by 5-fluorouridine; Potency, µM (highest dose often 46.1 µM), without a hit: top-dose activity change, negative = inhibition, usual class: inhibitors; 330,000 compounds, 2.3% hits; AID 504467; further: on the % scale 0 is the no-effect control and ±100 the full control effect; nearly all actives have a fitted effect of over 55% in size
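Overnight (16 hr) co-exposure of 2,000 cells/well to 5-fluorouridine and compound at 37 °C preceded detection. Luciferase was quantified via ONE-Glo luminescence; loss of signal denotes inhibition.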
Rab9 prom act = activators of Rab9 promoter; Huh7 Rab9 promoter-luciferase reporter, luminescence, 24 h; Potency, µM (doses to about 9.22 µM), inactives show top-dose activation, negative = inhibition, usual class: activators; 320,000 compounds, 2.8% hits; AID 485297; further: % of control where 0% means no effect; nearly all actives have a fitted effect of over 60% in size
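Quantitative HTS format; Huh7 Rab9-luciferase reporter cells (1500/well) receive compound 2 h post-plating, incubate 24 h at 37 °C, then get luciferase reagent for 10 min before luminescence reading.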
NPC1 promoter act = activators of NPC1 promoter | Huh7 NPC1 promoter luciferase reporter, 24 h | Potency, µM (top dose mostly 9.22 µM), for inactives: top-dose activation, usual class: activators | 320,000 compounds, 2.4% hits | AID 485313; further: % of control where 0% means no effect; nearly all actives have a fitted effect of over 60% in size
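In 1536-well qHTS, Huh7 cells harboring an NPC1 promoter–luciferase construct received compound for 24 h; activation was quantified by luminescence following luciferase reagent addition.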
SMN2 splice enh = SMN2 splice variant enhancement; HEK293 SMN2-luciferase splicing reporter, luminescence, 30-36 h; 210,000 compounds, 2.8% hits; Potency, µM (highest dose often 46.1 µM), inactives show at the highest dose activity change, positive = activation, actives largely listed as activators; further: % of control where 0% means no effect; nearly all actives have a fitted effect of over 55% in size
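qHTS luciferase splicing reporter: luminescence rises when SMN2 exon 7 is included in transfected HEK293 cells. Compound exposure lasted 30-36 h at 37C, with 4.5 mM final sodium butyrate as control, followed by a ONE-Glo read.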
Numbers without * were called inactive; u = inconclusive; x = not tested or not shown. The call rests on the fitted dose curve; in most records, active means well fitted curve in the direction sought with a large enough effect; inconclusive means small, poorly fitted or top-dose-only effect, or another doubt; inactive means no such curve, though single readings can be large; an effect the other way counts as inactive or inconclusive. Potency means the concentration at half of the fitted maximal effect.

SMILES	FLuc modulator	ELG1 genotox	ELG1 repair inh	Rab9 prom act	NPC1 promoter act	SMN2 splice enh
CC(C)Cc1nnc(NC(=O)CSc2nc(-c3ccccc3)cc(=O)[nH]2)s1	12µM*	-3%	u	4%	0%	x
C=C(C)COc1ccc2c3c(c(=O)oc2c1OCC(=C)C)CCC3	3%	-2%	-15%	11%	-6%	-6%
Clc1ccc(-c2nnc(-c3ccc(Br)o3)o2)c(Cl)c1	3µM*	9.2µM*	u	u	1.6µM*	u
COc1ccc(C=Nc2ccc3[nH]ncc3c2)c(O)c1	6.7µM*	-8%	u	-1%	5%	-8%
Cc1cc(O)c(C(c2ccccc2)N2CCN(c3ccc(F)cc3)CC2)c(=O)n1Cc1ccco1 (centres undefined)	-15%	x	x	x	x	x
COc1ccc(C(=O)OCCCOC(=O)c2ccc(OC)cc2OC)c(OC)c1	-3%	3%	-2%	-2%	1%	x
COc1cc(/C=N/NC(=O)Cc2ccc(Br)cc2)cc(OC)c1O	-4%	4%	u	-9%	-5%	x
CCN(CC)C(=O)[C@H]1C[C@H](CC(=O)NCCCN(C)C)C(=O)N2CCc3c([nH]c4ccc(Cl)cc34)[C@]12C	x	-3%	u	x	x	x
CCCC(=O)N(CCN1CCOCC1)c1nc2cc(C)c(C)cc2s1	-12%	u	u	2.2µM*	2.5µM*	x
O=C(Oc1ccc(/C=N/O)cc1)c1ccccc1Cl	9.5µM*	13%	u	-1%	-2%	7%
O=C(NCC1COc2ccccc2O1)c1ccc(NC(=O)c2ccco2)cc1 (centres undefined)	1%	0%	-12%	5%	4%	23%
O=C(O)Cn1nnc(-c2ccc(OCc3ccccc3Cl)cc2)n1	19µM*	5%	13%	-3%	2%	x
COc1ccc(C(=O)COC(=O)c2n[nH]c3ccccc23)c(OC)c1	6µM*	15%	u	3.5µM*	3.2µM*	x
CCC(=O)OCc1c(C(F)(F)F)nn(C)c1Sc1ccc(Cl)cc1	0%	-3%	-26%	0%	-2%	-13%
Cc1nc(N)nc(N/N=C/c2ccccc2)n1	-17%	12%	u	2%	10%	x
Cc1ccc(C(=O)N(C)Cc2ccccc2)cc1S(=O)(=O)N1CCOCC1	3%	1%	0%	4%	-2%	x
COc1cc(OC)cc(-c2nc(-c3cccs3)no2)c1	11µM*	-9%	u	u	u	26%
O=C(c1cc2c(=O)oc3ccccc3c2s1)N1CCN(c2ccccc2)CC1	0%	x	x	x	x	-6%
CC(C)(C)Nc1ncnc2sc(-c3ccccc3)cc12	u	-4%	u	-1%	-1%	x
C/C(=N\Nc1cc(C)nc(-c2ccccc2O)n1)c1ccccc1	9.5µM*	-8%	u	-3%	-1%	-21%
CCn1c(NCc2ccc(OC)c(OC)c2)nc2ccccc21	-6%	x	x	x	x	-39%
Cc1ccc(C(=O)Nc2ccc(Cl)cn2)cc1	1.3µM*	2.3µM*	u	u	9%	7.9µM*
O=C(N/N=C/c1ccc([N+](=O)[O-])o1)c1cc(-c2cccc(Br)c2)nc2ccccc12	4.8µM*	-3%	u	23%	0%	-64%
O=C(Cn1c(NCCO)nc2ccccc21)NCC(F)(F)F	0%	-1%	1%	-7%	1%	x
Cc1ccc(Nc2c(-c3c[nH]c4ccccc34)nc3cc(C)ccn23)cc1	-11%	x	x	x	x	14µM*
c1coc(C2Nc3ccccc3-c3nc4ccccc4n32)c1 (centres undefined)	21µM*	u	u	u	u	18µM*

Screens from PubChem BioAssay.
